Source: PubChem (National Center for Advancing Translational Sciences (NCATS))
Marburg entry inh: inhibitors of Marburg virus binding or cell entry; Marburg virus pseudotyped entry inhibition, cell reporter; Potency, µM (doses to about 37.8 µM), inactives show at the top dose activity change, negative = inhibition, usual class: inhibitors; 300,000 tested, 1.8% active; AID 540276; calls by dose curve; tested in HEK293 cells; note: potency is the fitted concentration of half-maximal effect; % is set by controls: 0 for no effect and ±100 for the full control effect
SARS PLP yeast: SARS-CoV PLP inhibition in yeast; S. cerevisiae expressing SARS-CoV PLpro, growth rescue; Potency, µM (highest dose often 32.9 µM), without a hit: at the highest dose activity, positive = growth rescue, usual class: activators; 330,000 tested, 0.19% active; calls by dose curve; note: potency is the fitted concentration of half-maximal effect; 0% is about no effect; nearly all actives have a fitted effect of over 55% in size
HCV inhibitor: HCV inhibition. Huh7.5.1 HCVcc-Cre infection, luciferase reporter, 44 h. Potency, µM (series often up to 41.8 µM), inactives show top-dose activity change, negative = inhibition, actives largely listed as inhibitors. 340,000 tested, 3.4% active. AID 651820; active = well fitted inhibition curve with a large enough effect; inconclusive = small, poorly fitted or top-dose-only effect, or another doubt; inactive = no such curve, though single readings can be large or run the other way; note: potency is the fitted concentration of half-maximal effect; % is set by controls: 0 for no effect and ±100 for the full control effect
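Luciferase read-out (15 sec integration) after a 15 min room-temperature substrate step quantifies HCVcc-Cre infection. Cells, 1,000 per well, had compound added 4 h post-plating, then virus at ~0.5 moi, and were cultured 44 h.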
HCMV inh: inhibitors of human cytomegalovirus; 410,000 tested, 4.5% active; HFF cells, HCMV-luciferase reporter, 72 h; stronger effect = lower value; activity change, negative = inhibition, % at 57.5 µM; in the data active = activity change below about -60%; inconclusive = no clear call, values can overlap the other calls; inactive = above about -39%; note: % is set by controls: 0 for no effect and ±100 for the full control effect
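Steps: HFFs plated, 16 h 37C; compounds added; HCMV-luciferase added to MOI 1 PFU/cell; 72 h 37C; OneGlo reagent, 5 min room temperature; luminescence read, normalized to controls.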
Lassa entry inh: Lassa virus entry inhibition. AID 540256. 300,000 tested, 1.2% active. Potency, µM (doses to about 37.9 µM), without a hit: at the highest dose activity change, negative = inhibition, most hits filed as inhibitors. Lassa virus pseudotype entry inhibition, cell reporter; calls by dose curve; tested in HEK293 cells; note: potency is the fitted concentration of half-maximal effect; % is set by controls: 0 for no effect and ±100 for the full control effect; nearly all actives have a fitted effect of over 50% in size
FMDV inh: antivirals against foot and mouth disease virus; 410,000 tested, 1.2% active; AID 1159524; Potency, µM (top dose mostly 57.9 µM), inactives show top-dose activity change, negative = inhibition, hits mostly inhibitors; FMDV antiviral cell-based qHTS; calls by dose curve; tested in HEK293T cells; note: read-out not given here; potency is the fitted concentration of half-maximal effect; % is set by controls: 0 for no effect and ±100 for the full control effect; nearly all actives have a fitted effect of over 45% in size
The depositor's hits bear a star; ? = inconclusive; . = no result shown; [ ] = another dose, or the depositor's remark. Compounds with a hit are over-represented: about 8% of the library has one in this group of screens.

SMILES	Marburg entry inh	SARS PLP yeast	HCV inhibitor	HCMV inh	Lassa entry inh	FMDV inh
COC(=O)CN1C(=O)S/C(=C/c2ccc(N3CCCCC3)o2)C1=O	12%	-7%	?	-104*	?	21%
CCOC(=O)C(Cc1ccccc1)(Nc1ccccc1OC)C(O)c1ccccc1Br (centres undefined)	.	.	.	-5	.	.
Cc1cc(N/N=C/c2ccc(O)cc2O)c2ccccc2n1	.	-4%	?	-21	.	-5%
Cc1ccc(NC(=O)Nc2nnc(-c3ccncc3)s2)cc1C	.	0%	?	-92*	.	?
Cc1cc(SCC(=O)NN)c2cc(Br)ccc2n1	-10%[46.1 µM]	1%	3%	-66*	?	27%
Cc1ccc(/C=N/NC(=O)c2ccccc2OCc2ccc(F)cc2)o1	-20%	-46%	10µM*	?	2%	-33%
Cc1ccccc1[C@H](NC1c2ccccc2C=Cc2ccccc21)P(=O)(c1ccccc1)c1ccccc1	.	.	.	-1	.	21%
O=C(Nc1nc(-c2ccc(Br)cc2)ns1)c1ccc(F)cc1	11%[46.1 µM]	.	.	-6	-2%[46.1 µM]	-28%
C=CC[C@H](CC(=O)N(CCO)Cc1ccccc1)C(=O)N[C@@H](COC(=O)[C@@H](CC=C)Cc1ccc(F)cc1)Cc1c[nH]c2ccccc12	.	3%	22µM*	32	.	?
Oc1ccc(-c2csc(Nc3ccc4c(c3)OCO4)n2)c(O)c1	.	.	?	33	.	22%
CC(=O)c1ccc(NC(=O)c2c3c(nc4ccccc24)C(=O)N(C2CCCCC2)C3)cc1	.	.	.	-2	-14%[46.1 µM]	-12%
COc1ccccc1-c1cc(-c2ccccc2)nc(SC(C(N)=O)c2ccccc2)c1C#N (centres undefined)	15µM*	6%	?	?	?	-16%
N#CCC(=O)N/N=C/c1ccc(Sc2nc3ccccc3s2)o1	21%	-9%	10%	-99*	-1%	10%
O=C(c1ccccc1)c1cc([N+](=O)[O-])ccc1N1CCCC1	-43%	6%	?	-61*	-9%	?
COc1ccc(/C=N/NC(=O)c2ccc(OC)c(OC)c2)cc1COc1c(F)c(F)c(F)c(F)c1F	1%[46.1 µM]	11%	3.5µM*	-5	1%[46.1 µM]	-5%
Cc1ccc(C)c(NC(=O)c2cnn(-c3ccc(F)cc3F)c2C2CCNCC2)c1	.	.	.	12	24%[46.1 µM]	-14%
Cc1[nH]c2ccccc2c1Cc1n[nH]c(=S)n1C	7%	10%	21%	-14	15%	-8%
N#C/C(=C\c1cccc2ccccc12)c1nn(-c2ccccc2)c(N)c1C#N	?	.	-29%	.	?	.
COc1ccccc1NC(=O)N1CCN(c2ccnc3cc(Cl)ccc23)CC1	?	0%	?	-67*	-23%	?
CC(C)NC(=O)C1(C)CN(S(C)(=O)=O)CC(=O)N1C1CCN(Cc2ccccc2)CC1 (centres undefined)	.	.	.	?	.	-16%
O=C([C@@H]1C[C@@H](Sc2nc3ccccc3[nH]2)CN1Cc1ccc(C(F)(F)F)cc1)N1CCN(c2ccccc2F)CC1	.	.	.	.	.	-13%
O=C1c2ccc(Oc3cccc([N+](=O)[O-])c3)cc2C(=O)N1c1ccccn1	.	0%	0%	-23	.	-6%
NC(=O)c1ccccc1NC(=O)CN1CCN(Cc2ccc(Cl)cc2Cl)CC1	?	-3%	?	?	-26%	18µM*
NC(=O)c1c(NC(=O)c2ccncc2)sc2c1CCCC2	.	-4%	13µM*	10	.	18%
Cc1ccc2c(c1)-n1c(nc3ccccc3c1=O)C(Cc1ccc(O)cc1)NC2=O (centres undefined)	.	1%	1%	2	.	.
CNC(=O)c1ccc(CNC(=O)OCc2ccccc2)cc1	1%[46.1 µM]	-1%	18%	22	16%[46.1 µM]	24%
CCC[C@H](/C=C/C(=O)OCC)NC(=O)C(F)(F)F	.	.	.	-8	.	.
N#CCCN(Cc1ccccc1)C(C(=O)NC1CCCCC1)c1cc2ccccc2o1 (centres undefined)	.	.	.	-60*	.	-25%
O=S(=O)(c1ccc(NC(=S)N2CCN(c3ccc(O)cc3)CC2)cc1)N1CCOCC1	-5%[46.1 µM]	0%	?	-63*	-15%	-22%
